The supplement of paper PMC6555819

Experiments:
Experiment in all cases: PBM binding z-score (relative to random genomic background probes); higher = stronger binding; sequences stand for … in GC…GCGATTGACAGCGTAGAATGAAGG
[1] = tested on: FXR:RXRa (NR concentration 270 nM, RXRa partner concentration 90 nM)
In short: (§1)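 Scanned fluorescence from custom Agilent 4×180K protein-binding microarrays was regression-normalized. Binding z-scores use random background probes as reference. Ligand-free nuclear receptor dimers were incubated on the arrays for 1 h and detected with antibodies against each partner (one per run).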

[2] = tested on: LXRa:RXRa (NR concentration 270 nM, RXRa partner concentration 90 nM)
In short: as §1

[3] = tested on: LXRa homodimer (NR concentration 270 nM)
In short: as §1

[4] = tested on: LXRb:RXRa (NR concentration 270 nM, RXRa partner concentration 90 nM)
In short: as §1

[5] = tested on: LXRb homodimer (NR concentration 270 nM)
In short: as §1

[6] = tested on: PPARa:RXRa (NR concentration 270 nM, RXRa partner concentration 90 nM)
In short: as §1

[7] = tested on: PPARg:RXRa (NR concentration 180 nM, RXRa partner concentration 90 nM)
In short: as §1

[8] = tested on: PPARg:RXRa 270nM:90nM, anti-RXR (NR concentration 270 nM, RXRa partner concentration 90 nM)
In short: as §1

[9] = tested on: PPARg:RXRa 30nM:10nM, anti-RXR (NR concentration 30 nM, RXRa partner concentration 10 nM)
In short: as §1

[10] = tested on: PPARg:RXRa 90nM:30nM, anti-RXR (NR concentration 90 nM, RXRa partner concentration 30 nM)
In short: as §1

[11] = tested on: PPARg:RXRa DBDmut IVT, anti-RXR (DBD mutation: RXRa K156A/R161A, NR concentration 270 nM, RXRa partner concentration 90 nM)
In short: as §1

[12] = tested on: PPARg:RXRa IVT, anti-PPARg (NR concentration 270 nM, RXRa partner concentration 90 nM)
In short: as §1

[13] = tested on: PPARg DBDmut:RXRa IVT, anti-PPARg (DBD mutation: PPARg1 K132A/R137A, NR concentration 270 nM, RXRa partner concentration 90 nM)
In short: as §1

[14] = tested on: PPARg DBDmut IVT, anti-PPARg (DBD mutation: PPARg1 K132A/R137A, NR concentration 270 nM)
In short: as §1

[15] = tested on: PPARg homodimer (NR concentration 180 nM)
In short: as §1

[16] = tested on: PXR:RXRa (NR concentration 270 nM, RXRa partner concentration 90 nM)
In short: as §1

[17] = tested on: PXR homodimer (NR concentration 270 nM)
In short: as §1

[18] = tested on: RARa:RXR (NR concentration 270 nM, RXRa partner concentration 90 nM)
In short: as §1

[19] = tested on: RARa homodimer (NR concentration 270 nM)
In short: as §1

[20] = tested on: RARb:RXRa (NR concentration 270 nM, RXRa partner concentration 90 nM)
In short: as §1

| Sequence | PBM binding z-score [1] | PBM binding z-score [2] | PBM binding z-score [3] | PBM binding z-score [4] | PBM binding z-score [5] | PBM binding z-score [6] | PBM binding z-score [7] | PBM binding z-score [8] | PBM binding z-score [9] | PBM binding z-score [10] | PBM binding z-score [11] | PBM binding z-score [12] | PBM binding z-score [13] | PBM binding z-score [14] | PBM binding z-score [15] | PBM binding z-score [16] | PBM binding z-score [17] | PBM binding z-score [18] | PBM binding z-score [19] | PBM binding z-score [20] |
| --- | --- | --- | --- | --- | --- | --- | --- | --- | --- | --- | --- | --- | --- | --- | --- | --- | --- | --- | --- | --- |
| ACAGACAGGTGAGTGAAGGTAAGTCAGCTGGACG | 0.17 | 0.000763 | -0.483 | -0.528 | -0.65 | 0.236 | 0.568 | -0.129 | -0.0839 | -0.0489 | 0.544 | 0.594 | -0.101 | -0.745 | -0.0235 | -0.37 | -0.45 | 0.0462 | -0.141 | 0.623 |
| ATATGTAGGTTAAGGGTCATTCATGTTGGTTCGC | 5.05 | 4.86 | 3.12 | 4.48 | 1.33 | 6.66 | 11.6 | 9.59 | 9.79 | 10.5 | 7.75 | 8.04 | 2.47 | 1.44 | 3.15 | 4.77 | 1.38 | 5.63 | 2.15 | 3.6 |
| CCTATTAGTTGACCTTAAGGGCAACCGAAGCTCG | 6.12 | 4.18 | 2.42 | 4 | 1.3 | 4.75 | 1.81 | 3 | 1.29 | 2.42 | 1.43 | 2.7 | 1.27 | 0.764 | 3.46 | 4.4 | 1.93 | 5.12 | 2.39 | 3.64 |
| CGAACTAGGTCATCCCGGACAGTGAATACATTGA | 4.18 | 2.56 | 0.912 | 2.09 | 0.361 | 4.71 | 7.36 | 6.47 | 3.85 | 6.17 | 7.94 | 8.33 | 3.25 | 4.44 | 4.1 | 1.56 | 0.96 | 2.24 | 1.88 | 3.69 |
| AGAAGGAGGTTATTAAGATCAGGGAATTGCGGTC | 1.12 | 1.36 | 0.522 | 1.46 | 0.654 | 2.01 | 1.01 | 1.31 | 0.314 | 0.827 | 2 | 1.6 | 0.512 | -0.349 | 1.37 | 1.2 | 1.24 | 0.985 | 1.65 | 1.26 |
| CAAACTAGGTAAAGGTCAAAGTCGGTTTGTGCCA | 6.46 | 6.21 | 5.75 | 5.55 | 2.15 | 6.23 | 7.83 | 7.43 | 6.03 | 7.54 | 6.36 | 6.65 | 4.01 | 1.08 | 4.48 | 5.72 | 2.28 | 6.09 | 1.6 | 4.99 |
| GGATATAGGTAATACAAGGTGAAAGTCCGATTGT | 1.08 | 2.72 | 0.722 | 1.12 | 0.202 | 2.58 | 2.63 | 2.51 | 0.801 | 1.87 | 5.48 | 5.34 | 1.29 | 1.44 | 1.17 | 1.02 | 0.527 | 2.01 | 1.8 | 0.806 |
| TAGCCTAGGTCATGCGGGCGAGTATAGTGTCGGC | 3.79 | 2.5 | 0.369 | 1.21 | -0.906 | 3.32 | 2.45 | 2.08 | -0.413 | 1.37 | 1.54 | 2.78 | -0.28 | -1 | 0.366 | 0.704 | -0.37 | 1.97 | -0.358 | 3.54 |
| TCTTGGAGATCAAAGGTTAAGAAAGCCGAAGCCT | 2.17 | 2.17 | -0.196 | 2.2 | -0.93 | 4.34 | 5.56 | 6.62 | 5.5 | 7 | 1.05 | 2.18 | -0.186 | -0.682 | 0.267 | 2.44 | -0.521 | 3.89 | -0.387 | 1.9 |
| TCGAGTAGGTTACCAATGGGACATTCAGCTTTCT | 0.203 | 1.04 | -0.603 | 0.366 | -0.806 | 0.841 | 0.563 | 1.2 | 1.11 | 1.08 | 2.84 | 2.43 | -0.217 | 0.266 | -0.26 | 0.0751 | -0.84 | 0.149 | -0.599 | 0.695 |
| CAAACTAGGTCACCGGAAGGTCAAAGCCCGCATG | 6.08 | 5.95 | 4.27 | 5.11 | 1.45 | 6.06 | 9.85 | 7.89 | 5.9 | 7.57 | 8.25 | 8.78 | 2.12 | 2.03 | 5.32 | 5.67 | 1.53 | 7.16 | 2.71 | 5.32 |
| GCATATAGGAAATACAAGGTGAAAGTCCGATTGT | -0.0334 | -0.148 | -0.095 | 0.0762 | -0.434 | 0.727 | 0.752 | 0.734 | -0.0341 | 0.81 | -0.0437 | 0.645 | -0.0022 | 0.353 | 0.365 | 0.166 | 0.0769 | 0.702 | 0.755 | 0.29 |
| TAGCCTAGGTCAGATCGGGCCAGTATACGCTATA | 1.61 | 1.09 | -0.264 | 0.666 | -0.213 | 1.7 | 0.85 | 0.845 | -0.133 | 0.327 | 0.415 | 1.78 | 0.225 | -0.375 | 0.0641 | 1.01 | -0.518 | 1.42 | -0.937 | 3.02 |
